Results on 60 compounds are retold here after PubChem BioAssay AID2315 (National Center for Advancing Translational Sciences (NCATS), 2010).

The whole screen tested about 290,000 compounds, of which about 27,000 (9.3%) were called active. Only a selection was taken, and actives are over-represented in it overall. Values without a mark were called inactive. Cut-off read from the data, not from the text of the source: active = inhibition mostly above about 28% (no sharp cut-off); inactive = mostly below about 43%.

This assay is described as follows: A qHTS for Small Molecule Inhibitors of Shiga Toxin. Note: 0% is about no effect. The note with it: Vero cells, Shiga toxin protein synthesis inhibition reporter; at 38.7 µM, active compounds read high.
As to `O=C(Nc1nnc(S(=O)(=O)N2CCCCCC2)s1)c1cccc(Br)c1`, the inhibition was -2.66%.

For the compound `CC(=O)Oc1ccc(-c2cccc(C(=O)N3CCCCC3)c2)cc1`, the inhibition is 37.3%.

For the compound `Cn1nccc1C(=O)NC1CCCc2c1cnn2-c1ccc(F)cc1F` (stereo not given), the inhibition was 10.4%.

Take `C/C(=C\c1ccccc1)C1NC(=O)c2c(sc3c2CCCC3)N1` (stereo not given): the inhibition was 34.2%.

For `COCCNC(=O)c1ccc2nc(Cc3ccc(OC)c(OC)c3)oc2c1`, the inhibition is 30.7% (active).

In the case of `Cc1cc(NS(=O)(=O)c2ccc(NC(=O)c3cccnc3)cc2)nc(C)n1`, the inhibition is 2.23%.

On to `Cc1ccccc1-n1cc(CNC(=O)C2CCC(=O)N(C3CC3)C2)cn1` (stereo not given), for which the inhibition was 21.3%.

For the compound `CN(Cc1c(F)cccc1Cl)S(=O)(=O)c1cccs1`, the inhibition is 20.7%.

Take `O=C(CN1CCOC1=O)N1CCCC(Nc2ccc(F)c(F)c2)C1` (stereo not given): the inhibition was 13.5%.

On to `CC(=O)c1ccc(N2CCN(S(=O)(=O)c3ccc4c(c3)CC(=O)N4C)CC2)cc1`, for which the inhibition is 54.4% (active).

As to `S=C(Nc1ccc(Cl)cc1Cl)N1CCCC1`, the inhibition was 88.2% (active).

For `Cc1ccsc1-c1cc(C(=O)O)c2c(ccc3ccccc32)n1`, the inhibition is 17.5%.

For `C/C(=N\Nc1ccc(S(N)(=O)=O)cc1[N+](=O)[O-])c1cccs1`, the inhibition is 2.64%.

For `Cc1cc(-c2nnc(SCC(=O)Nc3ccc(S(N)(=O)=O)cc3)n2N)n[nH]1`, the inhibition was -4.71%.

`COC(=O)c1nc(NC(=O)c2ccc(C(C)(C)C)cc2)n[nH]1`: the inhibition was 10.9%.

Take `O=C(CCn1nnc2ccccc21)OCC(=O)c1ccc([N+](=O)[O-])cc1`: the inhibition is -9.08%.

As to `O=C(CN1CCCCCC1)Nc1ccc(Cl)cc1F`, the inhibition is 1.73%.

`O=C(N/N=C/c1cc([N+](=O)[O-])ccc1O)/C(=C\c1cccs1)NC(=O)c1ccccc1`: the inhibition was -4.29%.

Consider `O=C1c2ccccc2C(=O)N1CCOc1ccc(F)cc1`, for which the inhibition was 90.8% (active).

As for `Cc1ccc(NC(=O)Cn2nc(C)c3ccccc3c2=O)c(C)c1`, the inhibition was 10.2%.

Consider `C[C@H](NC(=O)C1CC(=O)N(c2ccc3c(c2)OCCO3)C1)C(=O)N1CCC(C(=O)O)CC1` (stereo not given in full), for which the inhibition is -10.9%.

Turning to `Cc1cc(NC(=O)CCN2CCN(Cc3ccccc3)CC2)ccc1Br`, the inhibition is 3.31%.

For the compound `Cc1ccc(S(=O)(=O)Nc2nc(N)n(-c3ccccc3)n2)cc1`, the inhibition is -9.63%.

For `COc1cc(OC)c2c(c1C(CCN1CCCCC1)c1ccc(N(C)C)cc1)OC(=O)CC2c1ccc(N(C)C)cc1` (stereo not given), the inhibition was -7.65%.

`C/C(=N\NC(=S)Nc1ccc(C)cc1)c1cc2ccccc2o1`: the inhibition was 30.5%.

As to `Cc1cc(C)c(C(=O)CSc2nc(C)cc(=O)[nH]2)c(C)c1`, the inhibition is -13.9%.

In the case of `COc1ccccc1CN1CCCC(N2CCN(c3ccc(F)cc3)CC2)C1` (stereo not given), the inhibition was -2.63%.

In the case of `CCc1nnc(NC(=O)c2cccc(S(=O)(=O)N(C)c3ccc(OC)cc3)c2)s1`, the inhibition was -10.6%.

`O=C(Nc1cccc2ccccc12)c1onc2c1CCCC2`: the inhibition was 80.7% (active).

On to `NS(=O)(=O)c1ccccc1NC(=O)c1c(O)c2ccccc2[nH]c1=O`, for which the inhibition was 86% (active).

With `Cc1ccccc1NC(=O)NNC(=O)OC(C)(C)C`, the inhibition is -3.29%.

For the compound `CCOc1ccc2cc(C#N)c(SCC(=O)OC)nc2c1`, the inhibition is 135% (active).

Regarding `CCC(=O)Nc1ccc(S(=O)(=O)Nc2c(NC)c3ccccc3oc2=O)cc1`, the inhibition is 8.69%.

For `COC(=O)c1c(-c2ccc(C)cc2)csc1N`, the inhibition is -0.659%.

As for `CCCCNC(=O)C1CCC(=O)N1CCc1ccccc1` (stereo not given), the inhibition was 2.74%.

Consider `Cc1cccc(-n2c(O)c(/C=N/N3CCOCC3)c(=O)[nH]c2=S)c1`, for which the inhibition is -12.5%.

With `COc1ccc2c(c1)c1nc3n(c(=O)c1n2CC(=O)Nc1ccccc1)CCS3`, the inhibition is 10.6%.

As for `Cc1cc2c(s1)c1cnn(Cc3c(F)cccc3Cl)c(=O)c1n2C`, the inhibition is 12.5%.

As for `CCCc1nnc(NC(=O)c2cc(OC)cc(OC)c2)s1`, the inhibition was 34.6%.

For the compound `COc1ccc2c(c1)N(C)/C(=C1/SC(=S)N(NC(C)=O)C1=O)S2`, the inhibition was 7.78%.

In the case of `CN1CCC(CN)(N2CCN(c3ccccc3)CC2)CC1`, the inhibition is -6.52%.

Consider `Cc1ccc(-c2c3c(=O)n(C)c(=O)n(C)c3cn2-c2ccccc2O)cc1`, for which the inhibition is 38.5%.

As for `COc1ccccc1C(=O)NCc1nnc(SC(C)C(=O)Nc2nccs2)n1C` (stereo not given), the inhibition was 10.7%.

For the compound `CS(=O)(=O)c1sc2nc(-c3ccccc3)cc(-c3ccccc3)c2c1N`, the inhibition was -3.26%.

Regarding `CCC(C)(C)c1ccc(Oc2ccc(NC(=O)COC(=O)C3=COCCO3)cc2)cc1`, the inhibition is 23.6%.

As for `CCN(CC)Cc1c(C(=O)N/N=C/c2cccc(OCc3ccc(F)cc3)c2)nnn1-c1nonc1N`, the inhibition is -1.06%.

With `Cc1nc2ccc(C(=O)N/N=C/c3ccc(O)cc3)cc2[nH]1`, the inhibition is 22.1%.

As to `CCc1cc(C(=O)c2ccc(OC)cc2)c(NC(=O)CN2CCN(C)CC2)s1`, the inhibition was -6.04%.

With `Cc1ccc(S(=O)(=O)N[C@@H](Cc2ccccc2)C(=O)N2CCC(C(=O)N[C@H](C(=O)O)C(C)O)CC2)cc1` (stereo not given in full), the inhibition is -8.35%.

In the case of `COc1ccc(CCNc2nc(-c3cccc(NC(C)=O)c3)cs2)cc1OC`, the inhibition was 0.41%.

Turning to `S=C(NCc1cccnc1)Nc1ccc(Cl)cc1Cl`, the inhibition was 23.4%.

Turning to `CCOC(=O)C(C)n1cnc2c(nnn2-c2cccc(OC)c2)c1=O` (stereo not given), the inhibition was 41% (active).

On to `CCC(NC(=O)c1ccccc1NC(=O)c1ccccc1)C(=O)NNC(=O)CSc1nc2ccccc2o1` (stereo not given), for which the inhibition was 23.3% (active).

Take `COCCCNC(=O)CNC(=O)c1nn(-c2ccc(OC)cc2)c(=O)c2ccccc12`: the inhibition was -3.74%.

Take `COc1ccc(/C=C2\CCc3ccccc3C2=O)c(OC)c1OC`: the inhibition is 77.4% (active).

Regarding `Cc1ccc(CN2CCNC(=O)C2CC(=O)NCc2csc(C(C)C)n2)cc1` (stereo not given), the inhibition was -6.42%.

`C=CCn1c(-c2sc(-c3ccccc3)nc2C)n[nH]c1=S`: the inhibition is 24.9%.

On to `COc1cc(NC(=O)C2=CC(c3ccc(C)cc3)=NS(=O)(=O)N2C)cc(OC)c1OC`, for which the inhibition was 7.86%.

Turning to `Cc1ccc(O)c(CNc2nc3ccccc3n2C)c1`, the inhibition is 75.2% (active).

`COc1ccccc1C1=Nc2cccc3cccc(c23)N1`: the inhibition was -3.03%.
